# ± gives the standard deviation.
# T1: HaloTag-ATRX ADD domain (163-292)
# T1 chain: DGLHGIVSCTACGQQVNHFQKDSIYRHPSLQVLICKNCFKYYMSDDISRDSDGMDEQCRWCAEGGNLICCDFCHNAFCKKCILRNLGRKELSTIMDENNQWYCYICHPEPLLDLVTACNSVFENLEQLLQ
# What was measured:
# Experiment in all cases: peptide microarray binding signal (635 nm), min-max normalized on array (fraction of array maximum); higher = stronger binding
# [1] = target: T1, HaloTag-ATRX ADD domain (163-292)
# Outline: (§1)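 Within each library, mean intensities of triplicate spots were min-max scaled to give the binding signal. The spots were histone 13-mer peptide–cellulose conjugates on nitrocellulose with a Cy3 tracer, blocked overnight at 4°C. They were then probed for 1 h at 4°C using biotin-labelled HaloTag reader fusions (10 nM to 1 μM) with streptavidin-Alexa Fluor 647 or rabbit histone antibodies (1:10,000 to 1:2,000) with anti-rabbit Alexa 647, and scanned at 635 nm for signal and 532 nm for misprints on an Axon GenePix 4000B.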
# [2] = target: HaloTag-ING2 PHD (mouse Ing2 200-280)
# Outline: as §1
# [3] = target: anti-H3K4me3 antibody ab8580
# Outline: as §1
# [4] = target: anti-H3K9me3 antibody ab8898
# Outline: as §1
# [5] = peptide region: H3 5-17, peptide modifications: H3K9ac, binder concentration: 1:2,000 dilution
# [6] = peptide region: H3 5-17, peptide modifications: H3K9ac, binder concentration: 1:10,000 dilution
# [7] = peptide region: H3 1-13, peptide modifications: H3T6ph, binder concentration: 1:2,000 dilution
# [8] = peptide region: H3 1-13, peptide modifications: H3T6ph, binder concentration: 1:10,000 dilution
# [9] = peptide region: H3 5-17, peptide modifications: H3K9ac H3K14me3, binder concentration: 1:2,000 dilution
# [10] = peptide region: H3 5-17, peptide modifications: H3K9ac H3K14me3, binder concentration: 1:10,000 dilution
# [11] = peptide region: H3 5-17, peptide modifications: H3K9me1 H3K14ac, binder concentration: 1:2,000 dilution
# [12] = peptide region: H3 5-17, peptide modifications: H3K9me1 H3K14ac, binder concentration: 1:10,000 dilution
# [13] = peptide region: H3 1-13, peptide modifications: H3T6ph H3R8me1, binder concentration: 1:2,000 dilution
# [14] = peptide region: H3 1-13, peptide modifications: H3T6ph H3R8me1, binder concentration: 1:10,000 dilution
# [15] = peptide region: H3 5-17, peptide modifications: H3K9ac H3T11ph, binder concentration: 1:2,000 dilution
# [16] = peptide region: H3 5-17, peptide modifications: H3K9ac H3T11ph, binder concentration: 1:10,000 dilution
# [17] = peptide region: H3 5-17, peptide modifications: H3K9ac H3K14me1, binder concentration: 1:2,000 dilution
# [18] = peptide region: H3 5-17, peptide modifications: H3K9ac H3K14me1, binder concentration: 1:10,000 dilution
# [19] = peptide region: H3 5-17, peptide modifications: H3K9me1, binder concentration: 1:2,000 dilution
# [20] = peptide region: H3 5-17, peptide modifications: H3K9me1, binder concentration: 1:10,000 dilution
# [21] = peptide region: H3 5-17, peptide modifications: H3K9me1 H3K14me1, binder concentration: 1:2,000 dilution
# [22] = peptide region: H3 5-17, peptide modifications: H3K9me1 H3K14me1, binder concentration: 1:10,000 dilution
# [23] = peptide region: H3 5-17, peptide modifications: H3K9me1 H3K14me2, binder concentration: 1:2,000 dilution
# [24] = peptide region: H3 5-17, peptide modifications: H3K9me1 H3K14me2, binder concentration: 1:10,000 dilution
binder,measurement,setting,value
QTARKSTGGKAPR [H3 5-17 Q T A R Kac S T G G K A P R],peptide microarray binding signal,"[1]; peptide region: H3 5-17, peptide modifications: H3K9ac, binder concentration: 50 nM",0.00263 ± 0.00033
same,peptide microarray binding signal,"[1]; peptide region: H3 5-17, peptide modifications: H3K9ac, binder concentration: 500 nM",0.00271 ± 0.00021
same,peptide microarray binding signal,"[2]; peptide region: H3 5-17, peptide modifications: H3K9ac, binder concentration: 10 nM",0.00352 ± 5e-05
same,peptide microarray binding signal,"[2]; peptide region: H3 5-17, peptide modifications: H3K9ac, binder concentration: 100 nM",0.002055 ± 2e-05
same,peptide microarray binding signal,[3]; [5],0.00123 ± 0.0001
same,peptide microarray binding signal,[3]; [6],0.00245 ± 0.00036
same,peptide microarray binding signal,[4]; [5],0.0011 ± 6.7e-05
same,peptide microarray binding signal,[4]; [6],0.00167 ± 7.4e-05
ARTKQTARKSTGG [H3 1-13 A R T K Q Tph A R K S T G G],peptide microarray binding signal,"[1]; peptide region: H3 1-13, peptide modifications: H3T6ph, binder concentration: 50 nM",0.004044 ± 1.6e-05
same,peptide microarray binding signal,"[1]; peptide region: H3 1-13, peptide modifications: H3T6ph, binder concentration: 500 nM",0.009 ± 0.00047
same,peptide microarray binding signal,"[2]; peptide region: H3 1-13, peptide modifications: H3T6ph, binder concentration: 10 nM",0.0046 ± 0.00047
same,peptide microarray binding signal,"[2]; peptide region: H3 1-13, peptide modifications: H3T6ph, binder concentration: 100 nM",0.0195 ± 0.002
same,peptide microarray binding signal,[3]; [7],0.000793 ± 7.5e-05
same,peptide microarray binding signal,[3]; [8],0.000285 ± 3.1e-06
same,peptide microarray binding signal,[4]; [7],0.000755 ± 2.9e-05
same,peptide microarray binding signal,[4]; [8],0.000288
QTARKSTGGKAPR [H3 5-17 Q T A R Kac S T G G Kme3 A P R],peptide microarray binding signal,"[1]; peptide region: H3 5-17, peptide modifications: H3K9ac H3K14me3, binder concentration: 50 nM",0.00755 ± 0.00045
same,peptide microarray binding signal,"[1]; peptide region: H3 5-17, peptide modifications: H3K9ac H3K14me3, binder concentration: 500 nM",0.0117 ± 0.00052
same,peptide microarray binding signal,"[2]; peptide region: H3 5-17, peptide modifications: H3K9ac H3K14me3, binder concentration: 10 nM",0.00758 ± 0.00031
same,peptide microarray binding signal,"[2]; peptide region: H3 5-17, peptide modifications: H3K9ac H3K14me3, binder concentration: 100 nM",0.00957 ± 0.00088
same,peptide microarray binding signal,[3]; [9],0.0161 ± 0.0026
same,peptide microarray binding signal,[3]; [10],0.0127 ± 0.0015
same,peptide microarray binding signal,[4]; [9],0.0416 ± 0.0084
same,peptide microarray binding signal,[4]; [10],0.0649 ± 0.082
QTARKSTGGKAPR [H3 5-17 Q T A R Kme S T G G Kac A P R],peptide microarray binding signal,"[1]; peptide region: H3 5-17, peptide modifications: H3K9me1 H3K14ac, binder concentration: 50 nM",0.00661 ± 0.00012
same,peptide microarray binding signal,"[1]; peptide region: H3 5-17, peptide modifications: H3K9me1 H3K14ac, binder concentration: 500 nM",0.0218 ± 0.0024
same,peptide microarray binding signal,"[2]; peptide region: H3 5-17, peptide modifications: H3K9me1 H3K14ac, binder concentration: 10 nM",0.0233 ± 0.0035
same,peptide microarray binding signal,"[2]; peptide region: H3 5-17, peptide modifications: H3K9me1 H3K14ac, binder concentration: 100 nM",0.0424 ± 0.0029
same,peptide microarray binding signal,[3]; [11],0.00255 ± 0.00039
same,peptide microarray binding signal,[3]; [12],0.00228 ± 0.00016
same,peptide microarray binding signal,[4]; [11],0.0548 ± 0.0034
same,peptide microarray binding signal,[4]; [12],0.016 ± 0.00023
ARTKQTARKSTGG [H3 1-13 A R T K Q Tph A Rme K S T G G],peptide microarray binding signal,"[1]; peptide region: H3 1-13, peptide modifications: H3T6ph H3R8me1, binder concentration: 50 nM",0.00476 ± 9.2e-05
same,peptide microarray binding signal,"[1]; peptide region: H3 1-13, peptide modifications: H3T6ph H3R8me1, binder concentration: 500 nM",0.022 ± 0.0012
same,peptide microarray binding signal,"[2]; peptide region: H3 1-13, peptide modifications: H3T6ph H3R8me1, binder concentration: 10 nM",0.00507 ± 0.0011
same,peptide microarray binding signal,"[2]; peptide region: H3 1-13, peptide modifications: H3T6ph H3R8me1, binder concentration: 100 nM",0.0331 ± 0.012
same,peptide microarray binding signal,[3]; [13],0.00111 ± 7.2e-05
same,peptide microarray binding signal,[3]; [14],0.00148 ± 0.0001
same,peptide microarray binding signal,[4]; [13],0.00234 ± 0.00042
same,peptide microarray binding signal,[4]; [14],0.00213 ± 7.1e-05
QTARKSTGGKAPR [H3 5-17 Q T A R Kac S Tph G G K A P R],peptide microarray binding signal,"[1]; peptide region: H3 5-17, peptide modifications: H3K9ac H3T11ph, binder concentration: 50 nM",0.00266 ± 6.1e-05
same,peptide microarray binding signal,"[1]; peptide region: H3 5-17, peptide modifications: H3K9ac H3T11ph, binder concentration: 500 nM",0.0107 ± 0.00079
same,peptide microarray binding signal,"[2]; peptide region: H3 5-17, peptide modifications: H3K9ac H3T11ph, binder concentration: 10 nM",0.00531 ± 0.00025
same,peptide microarray binding signal,"[2]; peptide region: H3 5-17, peptide modifications: H3K9ac H3T11ph, binder concentration: 100 nM",0.0213 ± 0.0014
same,peptide microarray binding signal,[3]; [15],0.000755 ± 2.5e-05
same,peptide microarray binding signal,[3]; [16],0.000171 ± 1.9e-06
same,peptide microarray binding signal,[4]; [15],0.00547 ± 0.00037
same,peptide microarray binding signal,[4]; [16],0.00271 ± 0.00015
QTARKSTGGKAPR [H3 5-17 Q T A R Kac S T G G Kme A P R],peptide microarray binding signal,"[1]; peptide region: H3 5-17, peptide modifications: H3K9ac H3K14me1, binder concentration: 50 nM",0.00746 ± 0.00018
same,peptide microarray binding signal,"[1]; peptide region: H3 5-17, peptide modifications: H3K9ac H3K14me1, binder concentration: 500 nM",0.024 ± 0.0017
same,peptide microarray binding signal,"[2]; peptide region: H3 5-17, peptide modifications: H3K9ac H3K14me1, binder concentration: 10 nM",0.023 ± 0.0062
same,peptide microarray binding signal,"[2]; peptide region: H3 5-17, peptide modifications: H3K9ac H3K14me1, binder concentration: 100 nM",0.0497 ± 0.004
same,peptide microarray binding signal,[3]; [17],0.00345 ± 0.00048
same,peptide microarray binding signal,[3]; [18],0.00205 ± 3.8e-05
same,peptide microarray binding signal,[4]; [17],0.0192 ± 0.002
same,peptide microarray binding signal,[4]; [18],0.00882 ± 0.00058
QTARKSTGGKAPR [H3 5-17 Q T A R Kme S T G G K A P R],peptide microarray binding signal,"[1]; peptide region: H3 5-17, peptide modifications: H3K9me1, binder concentration: 50 nM",0.00445 ± 0.00012
same,peptide microarray binding signal,"[1]; peptide region: H3 5-17, peptide modifications: H3K9me1, binder concentration: 500 nM",0.00171 ± 7.9e-05
same,peptide microarray binding signal,"[2]; peptide region: H3 5-17, peptide modifications: H3K9me1, binder concentration: 10 nM",0.00448 ± 0.00018
same,peptide microarray binding signal,"[2]; peptide region: H3 5-17, peptide modifications: H3K9me1, binder concentration: 100 nM",0.002055 ± 2e-05
same,peptide microarray binding signal,[3]; [19],0.000642 ± 1.6e-05
same,peptide microarray binding signal,[3]; [20],0.0139 ± 0.012
same,peptide microarray binding signal,[4]; [19],0.0007551 ± 6.5e-06
same,peptide microarray binding signal,[4]; [20],0.00121 ± 2.4e-05
QTARKSTGGKAPR [H3 5-17 Q T A R Kme S T G G Kme A P R],peptide microarray binding signal,"[1]; peptide region: H3 5-17, peptide modifications: H3K9me1 H3K14me1, binder concentration: 50 nM",0.00339 ± 6.1e-05
same,peptide microarray binding signal,"[1]; peptide region: H3 5-17, peptide modifications: H3K9me1 H3K14me1, binder concentration: 500 nM",0.00657 ± 6.6e-05
same,peptide microarray binding signal,"[2]; peptide region: H3 5-17, peptide modifications: H3K9me1 H3K14me1, binder concentration: 10 nM",0.00388 ± 5.4e-05
same,peptide microarray binding signal,"[2]; peptide region: H3 5-17, peptide modifications: H3K9me1 H3K14me1, binder concentration: 100 nM",0.0145 ± 0.0038
same,peptide microarray binding signal,[3]; [21],0.00068 ± 1.9e-05
same,peptide microarray binding signal,[3]; [22],0.000571 ± 1.1e-05
same,peptide microarray binding signal,[4]; [21],0.0061 ± 0.0011
same,peptide microarray binding signal,[4]; [22],0.00283 ± 0.00027
QTARKSTGGKAPR [H3 5-17 Q T A R Kme S T G G Kme2 A P R],peptide microarray binding signal,"[1]; peptide region: H3 5-17, peptide modifications: H3K9me1 H3K14me2, binder concentration: 50 nM",0.004514 ± 3.4e-05
same,peptide microarray binding signal,"[1]; peptide region: H3 5-17, peptide modifications: H3K9me1 H3K14me2, binder concentration: 500 nM",0.00667 ± 0.00028
same,peptide microarray binding signal,"[2]; peptide region: H3 5-17, peptide modifications: H3K9me1 H3K14me2, binder concentration: 10 nM",0.00555 ± 0.0003
same,peptide microarray binding signal,"[2]; peptide region: H3 5-17, peptide modifications: H3K9me1 H3K14me2, binder concentration: 100 nM",0.00595 ± 0.00024
same,peptide microarray binding signal,[3]; [23],0.00206 ± 0.00041
same,peptide microarray binding signal,[3]; [24],0.00211 ± 0.00015
same,peptide microarray binding signal,[4]; [23],0.00979 ± 0.0019
same,peptide microarray binding signal,[4]; [24],0.00352 ± 0.00022

# Source: the supplement of paper PMC4022240
